Cl transport mod – KCC2 cotransporter modulators, thallium flux, primary screen, cell-based, HEK293 KCC2, FluoZin-2 fluorescence, MLSMR. KCC2 cells, thallium flux FluoZin-2 fluorescence. hit rate 2.2% among 190,000. Solute carrier family 12 member 5 (Homo sapiens), Q9H2X9. AID 1456, 2008. B-score of Tl+ flux slope (higher = more flux/activation; lower = inhibition) at 10 µM;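 active means thallium flux slope and its plate-corrected score both differing from the plate sample mean at a set confidence after two filtering rounds, in either direction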;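 further: slope of fluorescence scaled to starting intensity during 10 to 20 s after thallium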
S1P3 antag – S1P3 receptor antagonists, primary screen, cell-based | CHO S1P3 NFAT-BLA reporter, FRET fluorescence, antagonist mode | hit rate 0.27% among 170,000 | AID 485, 2006 | inhibition, % at 4.98 µM | Sphingosine 1-phosphate receptor 3 (Homo sapiens), Q99500;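 active means inhibition above the plate cutoff, the mean inhibition of test wells on that plate plus 3 SD, cut at about 28% in these data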;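 further: cells challenged with S1P at its EC80 of 0.8 µM; blue over green emission ratio from cleaved BLA substrate after 4 h stimulation; 0% = S1P-stimulated wells and 100% = unstimulated DMSO-only wells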
Target sequence (Q99500 whole entry, looked up): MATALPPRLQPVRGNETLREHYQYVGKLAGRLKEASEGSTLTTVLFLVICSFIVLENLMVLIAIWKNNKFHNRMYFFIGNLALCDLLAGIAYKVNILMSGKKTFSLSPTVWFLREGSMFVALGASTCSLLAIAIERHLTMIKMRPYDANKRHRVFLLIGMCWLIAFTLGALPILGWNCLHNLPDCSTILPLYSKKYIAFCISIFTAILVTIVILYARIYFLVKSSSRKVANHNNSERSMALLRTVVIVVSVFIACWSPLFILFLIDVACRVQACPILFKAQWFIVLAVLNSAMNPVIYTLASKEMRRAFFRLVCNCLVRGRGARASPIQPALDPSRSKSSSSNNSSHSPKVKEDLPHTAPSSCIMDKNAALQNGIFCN
PGE2 EP2 inh – human EP2 receptor antagonists, primary screen, TR-FRET cAMP, C6 glioma cells. C6 glioma cells expressing human EP2; cells stimulated with saturating PGE2. inhibition, % at 25 µM. AID 1422, 2008. Prostaglandin E2 receptor EP2 subtype (Homo sapiens), P43116. hit rate 0.52% among 260,000;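 active means percent inhibition above 40 after rounding to a whole number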;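 further: rat C6 glioma host cells with rolipram phosphodiesterase inhibitor present; the protocol text gives 20 µM as final concentration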
EP2 modulator – EP2 receptor modulators, cAMP readout, primary screen, cell-based, HTRF cAMP, PGE2 stimulation; EP2-expressing cells, cAMP HTRF FRET, PGE2 co-stimulation; induction, % at 25 µM; Prostaglandin E2 receptor EP2 subtype (Homo sapiens), P43116; AID 940, 2007; hit rate 0.83% among 260,000;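 active means compounds whose cAMP rise, as percent of the full-agonist control response, exceeds 60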;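 further: rat C6 glioma line stably carrying human EP2 under a CMV promoter; the protocol text gives 20 µM as final concentration; 100% = response of wells given 1 µM PGE2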
KCC2 sec1 – KCC2 modulators in sodium-free buffer, confirmation, cell-based, HEK293 KCC2, thallium flux, secondary assay; shares compounds with Cl transport mod; FluoZin2 fluorescence; hits give high values; normalised thallium flux (F/F0 slope) at 10 µM; hit rate 15% among 3,700;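 active means thallium flux slope above the same plate's solvent-only control mean plus 3 SD; inconclusive means the two replicate wells disagree; inactive means no significant difference from solvent-only control wells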
KCC2 bumet counter – thallium flux persisting under bumetanide in KCC2 cells, confirmation, counter-screen for KCC2 modulator project, cell-based, HEK293 KCC2, FluoZin2, secondary assay 3; shares compounds with Cl transport mod; HEK293-KCC2 + bumetanide/ouabain; hits give high values; normalized thallium flux at 10 µM; hit rate 49% among 3,700; AID 1714, 2009;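 active means thallium entry rate above the same plate's blocked-transporter control wells by more than 3 SD; inconclusive means the two repeat wells disagree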;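 further: raw slope of fluorescence over initial fluorescence between 10 and 20 s after thallium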
KCC2 sec2 – KCC2 modulators without ouabain present, confirmation, cell-based, HEK293 KCC2, thallium flux, FluoZin2, secondary assay 2; shares compounds with Cl transport mod; thallium flux FluoZin2 fluorescence; actives lie on both sides; F/F0 rise rate, 10–20 s post-thallium; normalized thallium flux at 10 µM; hit rate 23% among 3,700; AID 1715, 2009;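 active means thallium flux slope more than 3 SD above or below the plate's solvent-only control mean, mostly below; inconclusive means the two repeat wells disagreed; inactive means no significant shift from solvent-only controls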;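 further: raw slope with 0.1% DMSO as baseline and bumetanide as block control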
HEK293 Tl flux – thallium flux modulation in parental HEK cells, confirmation, counter-screen for KCC2 modulator project, cell-based, counterscreen 1; hit rate 46% among 3,700; shares compounds with Cl transport mod; HEK293 parental cells, thallium flux FluoZin2, ouabain; baseline-ratio fluorescence slope, 10–20 s after thallium; thallium flux rate (normalised fluorescence) at 10 µM;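 active means thallium flux rate significantly above the same plate's solvent-only control wells, beyond their mean plus 3 SD; inconclusive means the two replicate wells gave conflicting results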
KCC2 retest ouab – KCC2 inhibitors and activators, ouabain retest, confirmation, HEK-KCC2 cells; shares compounds with Cl transport mod; HEK293-KCC2, thallium flux FluoZin2 fluorescence; bidirectional: low = inhibitor, high = activator; raw Tl+ flux slope (below DMSO = inhibition, above = activation) at 10 µM; hit rate 48% among 3,700; AID 1717, 2009;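 active means thallium flux slope beyond 3 SD from same-plate DMSO control mean in most replicates, usually higher, sometimes lower; inconclusive means repeat tests gave conflicting results; inactive means no significant difference from controls in most replicates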;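 further: slope of initial-normalized fluorescence between seconds 10 and 20 after thallium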
HEK293 Tl flux2 – native HEK Tl+ uptake effects, second counter-screen – HEK cells, counterscreen 2, counter-screen for KCC2 modulator project, confirmation; thallium flux slope at 10 µM; AID 1718, 2009; hit rate 33% among 3,700; shares compounds with Cl transport mod; HEK293 parental, thallium flux FluoZin-2 fluorescence slope;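 active means thallium flux slope above the same plate's solvent-control mean plus 3 SD in both duplicate wells; inconclusive means duplicate wells that disagreed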;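 further: run without ouabain in cells lacking the KCC2 cotransporter; slope of fluorescence scaled to its starting value between 10 and 20 s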
The depositor's hits bear a star. An excerpt weighted towards active compounds, which were near 3.1% of everything screened.

How did Cc1cccc(-c2n[nH]c(=S)n2/N=C/c2cccs2)c1 do in these assays?
Cl transport mod: 41*; S1P3 antag: 2; PGE2 EP2 inh: 1; EP2 modulator: 4; KCC2 sec1: 0.019*; KCC2 bumet counter: 0.08*; KCC2 sec2: 0.034; HEK293 Tl flux: 0.054*; KCC2 retest ouab: 0.054*; HEK293 Tl flux2: 0.016*

Results for Cc1cccc(CN2CCc3nc(N4CCC(C)CC4)[nH]c(=O)c3C2)n1 ?
PGE2 EP2 inh: 9; EP2 modulator: 4

How did Cc1ccc2[nH]c(=O)c(C(c3nnnn3C3CCCCC3)N3c4ccccc4CC3C)cc2c1 (configuration not stated) do in these assays?
PGE2 EP2 inh: 10; EP2 modulator: 38

How did CC(C)(C)NC(=O)c1ccc2c(c1)N(Cc1ccccc1Cl)C(=O)C(C)(C)O2 do in these assays?
PGE2 EP2 inh: 14; EP2 modulator: 39

How did O=C(NCCCn1ncc2ccccc21)c1cc(COc2c(F)cccc2F)on1 do in these assays?
Cl transport mod: -5.9*; S1P3 antag: -16; PGE2 EP2 inh: 9; EP2 modulator: -73; KCC2 sec1: 0.016; KCC2 bumet counter: inconclusive; KCC2 sec2: 0.022*; HEK293 Tl flux: 0.0068; KCC2 retest ouab: 0.012*; HEK293 Tl flux2: 0.0099

How did COc1ccc(C(=O)NC(=S)N(C)Cc2ccccc2)cc1Br do in these assays?
Cl transport mod: 11*; S1P3 antag: -21; PGE2 EP2 inh: 6; EP2 modulator: -9; KCC2 sec1: 0.0079; KCC2 bumet counter: 0.019*; KCC2 sec2: 0.037; HEK293 Tl flux: 0.022*; KCC2 retest ouab: 0.044*; HEK293 Tl flux2: 0.016*

How did COc1ccc(-c2nc(-c3ccccc3)c(-c3cccs3)[nH]2)cc1OC do in these assays?
Cl transport mod: -5.4*; PGE2 EP2 inh: 12; EP2 modulator: 44; KCC2 sec1: 0.0094; KCC2 bumet counter: 0.0073; KCC2 sec2: 0.032; HEK293 Tl flux: 0.0043; KCC2 retest ouab: 0.018; HEK293 Tl flux2: 0.011

Results for CCN(CC)c1ccc2cc(-c3nc4ccccc4n3C)c(=O)oc2c1 ?
S1P3 antag: 43; PGE2 EP2 inh: 5; EP2 modulator: -41; KCC2 sec1: 0.0044*; KCC2 bumet counter: 0.00034*; KCC2 sec2: 0.022*; HEK293 Tl flux: 0.0037*; KCC2 retest ouab: 0.0081*; HEK293 Tl flux2: inconclusive

What do the screens show for `CCCNC(=O)C1CCN(S(=O)(=O)c2cc(OC)ccc2OC)CC1`?
PGE2 EP2 inh: 15; EP2 modulator: 16

Bioassay records from PubChem BioAssay.
